# Molecular target: T1, ETS2 (Homo sapiens, UniProt P15036 1-469)
# T1 sequence: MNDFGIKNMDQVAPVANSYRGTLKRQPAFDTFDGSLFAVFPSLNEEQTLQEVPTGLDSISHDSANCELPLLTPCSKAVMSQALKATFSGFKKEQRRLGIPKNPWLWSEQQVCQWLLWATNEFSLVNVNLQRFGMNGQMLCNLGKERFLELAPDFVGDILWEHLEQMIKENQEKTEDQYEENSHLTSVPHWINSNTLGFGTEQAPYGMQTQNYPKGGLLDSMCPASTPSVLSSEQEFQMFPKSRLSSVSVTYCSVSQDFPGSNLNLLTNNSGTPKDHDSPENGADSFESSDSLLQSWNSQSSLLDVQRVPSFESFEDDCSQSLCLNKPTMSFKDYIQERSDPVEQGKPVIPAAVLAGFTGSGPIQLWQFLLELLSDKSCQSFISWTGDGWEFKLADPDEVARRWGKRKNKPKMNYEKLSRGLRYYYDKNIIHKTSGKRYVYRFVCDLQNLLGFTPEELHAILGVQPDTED
# Experiment: DAPPL (digital affinity profiling via proximity ligation, sequencing); 10 mM Tris-HCl pH 7.5, 50 mM NaCl, 1 mM DTT, 4% glycerol, room temperature, 30 min; GST-TFs on glutathione beads, 16-mer random dsDNA library, 0.1% formaldehyde crosslink after washing; high values mean tight binding
# Settings: protein: recombinant; tags: N-terminal GST; dsDNA, one strand shown
# Outline: (§1)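 Beads coated with glutathione captured GST-fused human transcription factors that had been expressed in yeast, and the factors were then given DNA barcodes and pooled with a tag-only sample. The pools were incubated with 200 nmole of a random double-stranded 16-mer DNA library in Tris/NaCl/DTT/glycerol buffer for 30 min at room temperature, washed, crosslinked with 0.1% formaldehyde and proximity-ligated with BsaI/T4 ligase at 37 °C for 1 h. PCR amplification and Illumina NextSeq500 sequencing came last. Binding signal is each hexamer's read frequency for a factor divided by its frequency for the tag-only sample.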
row,Sequence,binding signal
1,ATAACG,"1.05 fold enrichment (6-mer frequency, TF over GST control)"
2,AAAGTC,"1.03 fold enrichment (6-mer frequency, TF over GST control)"
3,CAGTAT,"1.02 fold enrichment (6-mer frequency, TF over GST control)"
4,CCACCA,"1.05 fold enrichment (6-mer frequency, TF over GST control)"
5,ACGCGT,"1.01 fold enrichment (6-mer frequency, TF over GST control)"

# Molecular target: T2, SPDEF (Homo sapiens, UniProt O95238 1-335)
# T2 sequence: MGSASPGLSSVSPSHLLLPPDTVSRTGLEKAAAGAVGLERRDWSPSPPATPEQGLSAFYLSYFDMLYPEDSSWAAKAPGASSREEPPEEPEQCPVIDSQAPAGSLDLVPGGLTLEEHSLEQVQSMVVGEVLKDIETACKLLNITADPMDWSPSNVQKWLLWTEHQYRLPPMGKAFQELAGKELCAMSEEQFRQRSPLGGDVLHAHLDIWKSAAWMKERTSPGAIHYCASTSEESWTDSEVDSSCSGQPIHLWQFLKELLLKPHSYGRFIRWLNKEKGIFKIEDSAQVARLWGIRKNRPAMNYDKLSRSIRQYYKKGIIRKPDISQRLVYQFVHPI
# Experiment: as above
# Settings: protein: recombinant; tags: N-terminal GST; dsDNA, one strand shown
# Outline: as §1
row,Sequence,binding signal
1,CGGTCC,"1.04 fold enrichment (6-mer frequency, TF over GST control)"
2,GCATAT,"1.01 fold enrichment (6-mer frequency, TF over GST control)"
3,GATCCG,"1.65 fold enrichment (6-mer frequency, TF over GST control)"
4,CCACCA,"1.01 fold enrichment (6-mer frequency, TF over GST control)"
5,GATACC,"1.04 fold enrichment (6-mer frequency, TF over GST control)"
6,TGTTAG,"1.03 fold enrichment (6-mer frequency, TF over GST control)"
7,GTGTTG,"1.01 fold enrichment (6-mer frequency, TF over GST control)"
8,AGGTAA,"1 fold enrichment (6-mer frequency, TF over GST control)"

# Molecular target: T3, ETV7 (Homo sapiens, UniProt Q9Y603 1-341)
# T3 sequence: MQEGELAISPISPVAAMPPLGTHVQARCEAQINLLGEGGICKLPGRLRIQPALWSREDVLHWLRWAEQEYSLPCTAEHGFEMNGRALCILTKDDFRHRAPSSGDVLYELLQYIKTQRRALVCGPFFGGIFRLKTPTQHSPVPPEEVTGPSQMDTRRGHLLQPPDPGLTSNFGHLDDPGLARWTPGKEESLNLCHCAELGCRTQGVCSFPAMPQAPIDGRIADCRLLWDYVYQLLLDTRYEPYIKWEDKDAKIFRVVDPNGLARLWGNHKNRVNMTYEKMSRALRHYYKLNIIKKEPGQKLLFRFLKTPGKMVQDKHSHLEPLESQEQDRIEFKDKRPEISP
# Experiment: as above
# Settings: protein: recombinant; tags: N-terminal GST; dsDNA, one strand shown
# Outline: as §1
row,Sequence,binding signal
1,GTTGCC,"1.04 fold enrichment (6-mer frequency, TF over GST control)"
2,ACACAG,"1.13 fold enrichment (6-mer frequency, TF over GST control)"
3,GGCTGC,"1.14 fold enrichment (6-mer frequency, TF over GST control)"
4,GCATAT,"1.08 fold enrichment (6-mer frequency, TF over GST control)"
5,AAAGTC,"1.05 fold enrichment (6-mer frequency, TF over GST control)"
6,AGATGT,"1.04 fold enrichment (6-mer frequency, TF over GST control)"
7,TCTGAG,"1.05 fold enrichment (6-mer frequency, TF over GST control)"
8,GTCATT,"1.01 fold enrichment (6-mer frequency, TF over GST control)"
9,GGCCTG,"1.03 fold enrichment (6-mer frequency, TF over GST control)"
10,CAAGCC,"1.02 fold enrichment (6-mer frequency, TF over GST control)"

# Molecular target: T4, ETV3 (Homo sapiens, UniProt P41162-2 1-143)
# T4 sequence: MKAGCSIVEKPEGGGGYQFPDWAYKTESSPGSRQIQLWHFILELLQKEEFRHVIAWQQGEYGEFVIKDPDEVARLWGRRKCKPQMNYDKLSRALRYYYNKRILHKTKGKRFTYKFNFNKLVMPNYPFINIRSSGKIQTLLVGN
# Experiment: as above
# Settings: protein: recombinant; tags: N-terminal GST; dsDNA, one strand shown
# Outline: as §1
row,Sequence,binding signal
1,ATAACG,"1.05 fold enrichment (6-mer frequency, TF over GST control)"
2,GTAGCG,"1.01 fold enrichment (6-mer frequency, TF over GST control)"
3,CAAGCC,"1.02 fold enrichment (6-mer frequency, TF over GST control)"
4,CAACGG,"1.01 fold enrichment (6-mer frequency, TF over GST control)"
5,TCAGTA,"1.03 fold enrichment (6-mer frequency, TF over GST control)"
